High-throughput results: PubChem, National Center for Advancing Translational Sciences (NCATS)
Most compounds without a hit are left out; they make up all but 19% or so of the library.
IL-1B inflam inh: qHTS for Inhibitors of Inflammasome Signaling: IL-1-beta AlphaLISA Primary Screen. THP-1 LPS/ATP IL-1B secretion, AlphaLISA, 16 h; active compounds read low. activity change, % at 57.5 µM. actives 4.7% (n = 360,000); in the data active = activity change below about -50%; inconclusive = mostly about -30% to -49%
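Secreted IL-1B measured by AlphaLISA bead assay after 16 h compound exposure of THP-1 cells; compounds (final up to 57.5 uM) added 1 h before LPS (250 ng/mL) and ATP (1.25 mM) stimulation; lower signal means less secretion.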
HT1080 IDH1KD tx: qHTS for induction of synthetic lethality in tumor cells producing 2HG: qHTS for the HT-1080-IDH1KD cell line. actives 2% (n = 360,000). Potency, µM (top dose mostly 46.1 µM), for inactives: top-dose activity, negative = toxicity, most hits filed as cytotoxic. HT-1080 IDH1 knockdown viability, ATP luminescence, 48 h. AID 686971, 2013;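 note: potency is the fitted concentration of half-maximal effect; 0% = DMSO wells and -100% = cell-free medium wells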
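CellTiter-Glo luminescence after 48 h compound exposure at 37 degrees C of IDH1-knockdown HT-1080 cells in 5% FBS RPMI. %Activity scaled between DMSO wells and cell-free media wells, with curves fitted and assigned curve classes.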
HT1080-NT tox: qHTS for induction of synthetic lethality in tumor cells producing 2HG: qHTS for the HT-1080-NT fibrosarcoma cell line | actives 1.6% (n = 360,000) | Potency, µM (doses to about 46.1 µM), for the others: at the highest dose activity, negative = less viability, most hits filed as cytotoxic | HT-1080-NT fibrosarcoma viability, CellTiter-Glo ATP luminescence, 48 h;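 note: NT is the 2HG producing partner of a matched IDH1 knockdown line; potency is the fitted concentration of half-maximal effect; 0% = DMSO-treated cells and -100% = media-only wells without cells; nearly all actives have a fitted effect of over 55% in size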
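Luminescent CellTiter-Glo readout after 48 hours of compound exposure at 37 degrees C defined viability of HT-1080-NT cells. Activity was normalized to DMSO wells and cell-free media wells; concentration-response curves were fitted and assigned curve classes.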
DT40 TDP1 no CPT: qHTS for Inhibitors of human tyrosyl-DNA phosphodiesterase 1 (TDP1): qHTS in cells in absence of CPT; actives 15% (n = 420,000); Potency, µM (top dose mostly 46.2 µM), without a hit: at the highest dose activity change, negative = growth inhibition, hits mostly inhibitors; AID 686978, 2013; DT40 Tdp1-/- hTDP1 cells, no CPT, ATP luminescence, 48 h; note: potency is the fitted concentration of half-maximal effect; nearly all actives have a fitted effect of over 55% in size
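A cellular qHTS used chicken DT40 cells lacking endogenous Tdp1 but carrying stably transfected human TDP1. Compounds were applied without camptothecin, and cell growth kinetics were judged by ATP-dependent luminescence after ≥48 hr.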
DT40 TDP1 CPT: qHTS for Inhibitors of human tyrosyl-DNA phosphodiesterase 1 (TDP1): qHTS in cells in presence of CPT; chicken DT40 Tdp1-/-;hTDP1 cells + 20 nM CPT, ATP luminescence, 48 h; Potency, µM (highest dose often 46.2 µM), for inactives: top-dose activity change, negative = growth inhibition, actives largely listed as inhibitors; actives 12% (n = 420,000); AID 686979, 2013; note: potency is the fitted concentration of half-maximal effect; nearly all actives have a fitted effect of over 55% in size
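Cell growth measured by CellTiter-Glo luminescence after a minimum 48 h, 37 C compound exposure with 20 nM CPT in Tdp1-knockout DT40 cells stably expressing hTDP1, seeded 400/well; qHTS titration format.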
ELG1 repair inh: qHTS screen for small molecules that inhibit ELG1-dependent DNA repair in human embryonic kidney (HEK293T) cells expressing luciferase-tagged ELG1 | HEK293T ELG1-luciferase reporter, luminescence, 16 h; DNA damage induced by 5-fluorouridine | Potency, µM (doses to about 46.1 µM), inactives show top-dose activity change, negative = inhibition, usual class: inhibitors | actives 2.3% (n = 330,000) | AID 504467, 2011; note: potency is the fitted concentration of half-maximal effect; nearly all actives have a fitted effect of over 55% in size
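HEK293T cells expressing luciferase-tagged ELG1 (2,000/well) received 5-Fluorouridine plus compound or DMSO for 16 hr at 37 °C. Luciferase was read by ONE-Glo luminescence after 30 min at room temperature.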
Starred values were filed as active, the others as inactive; ? = inconclusive; . = not tested or not shown; ! = not active in a repeat. Unless noted, calls come from the whole dose curve; as a rule, active = well fitted curve in the direction sought with a large enough effect; inconclusive = small, poorly fitted or top-dose-only effect, or another doubt; inactive = no such curve, though single readings can be large; an effect the other way counts as inactive or inconclusive. Unless noted, % is set by controls: 0 for no effect and ±100 for the full control effect.

SMILES	IL-1B inflam inh	HT1080 IDH1KD tx	HT1080-NT tox	DT40 TDP1 no CPT	DT40 TDP1 CPT	ELG1 repair inh
O=C(COc1ccc2ccc(=O)oc2c1)N1CCC(C(=O)O)(c2ccccc2)CC1	2	2%	-6%	2%	-10%	-10%
CC(C)c1ccc(NC(=O)c2ccc(F)c(S(=O)(=O)N3CCc4ccccc4C3)c2)cc1	.	.	.	5.2µM*	4.6µM*	.
CCCCOC(=O)c1ccccc1C(=O)OCc1ccccc1	-3	7%	-11%	-8%	19%	13%
O=C(Cc1ccc(S(=O)(=O)N2CCCC2)s1)N1CCN(c2ccc(F)cc2)CC1	0	-8%	0%	?	?	?
CCN(CC)C(=O)c1ccc(NC(=O)COc2ccc([N+](=O)[O-])cc2Cl)cc1	-6	0%	-6%	21µM*	?	-30%
CC(C)c1ccc(OCC(=O)Nc2cc(-c3nc4ncccc4o3)ccc2Cl)cc1	.	.	.	6.5µM*	?	.
COc1cc2c(cc1OC)[C@@H]1C(=O)c3ccc(OC)c(CC=C(C)C)c3OC1CO2 (some centres undefined)	.	.	.	1.6µM*	2.9µM*	.
CCN(CC)c1ccc(/C=C2/C(=O)NC(=O)N(CC3CCCO3)C2=O)cc1 (centres undefined)	-5	4%	4%	-27%	-24%	11%
COCCCNC(=O)c1c(NC(=O)c2ccccc2Cl)n(Cc2ccccc2)c2nc3ccccc3nc12	-4	0%	18%	-14%	-5%	-21%
O=C1CN=C(c2ccccc2)c2ccccc2N1	25	8%	13%	17%	-3%	4%
CC(=O)O[C@@]12CO[C@@H]1C[C@@H](O)[C@@]1(C)C(=O)[C@H](O)C3=C(C)[C@@H](OC(=O)[C@H](O)[C@@H](NC(=O)c4ccccc4)c4ccccc4)C[C@@](O)([C@@H](OC(=O)c4ccccc4)C12)C3(C)C (some centres undefined)	30	0.013µM*	0.21µM*	0.065µM*	0.046µM*	?
O=c1[nH]c(=O)n(-c2ccc(F)cc2)c(O)c1/C=C1\C=Nc2ccccc21	13	-3%	-4%	1%	3%	-10%
CNC(=O)Oc1cc2c(cc1C(C)(C)C)CCC2	-2	-23%	-21%	16µM*	16µM*	.
COc1ccc(CCNCc2ccccc2F)cc1OC	-4	0%	-1%	-17%	-14%	-5%
COC(=O)C1=C(c2ccc(OC)c(OC)c2)C[C@@H]2CC[C@H]1N2C(=O)NCCNC(C)=O	17	4%	1%	1%	-1%	25%
COc1ccc2nc3c(C)n(C)ccc-3c2c1	15	-19%	2%	?	?	.
CC(C)(C)NS(=O)(=O)c1cccc(S(=O)(=O)c2cccc(S(=O)(=O)NC(C)(C)C)c2)c1	-19	?	?	?	23µM*	?
CCOc1ccc(CC2(CCc3ccncc3)C(=O)NC(=O)NC2=O)cc1	5	-14%	-8%	?	-6%	11%
NCCc1nc2ccccc2s1	23	-2%	-7%	10%	5%	6%
C=CCn1c(O)c(C(CC)=NCc2cccnc2)c(=O)[nH]c1=O	82	0%	8%	-12%	3%	?
CCN1CCN(C(=O)COc2ccc(S(=O)(=O)N3CCOCC3)cc2Cl)CC1	-2	11%	5%	-15%	3%	18%
CCOC(=O)c1cccc(-[n+]2c(-c3ccccc3)cc(-c3ccccc3)cc2-c2ccccc2)c1	-67*	18µM*	?	1.6µM*	1.6µM*	-26%
O=C(Nc1cccnc1)c1ccc(Cl)c(S(=O)(=O)N2CCCCCC2)c1	-21	?	?	?	?	21µM*
CCNC(=O)C1OC(n2cnc3c(N)ncnc32)C(O)C1O (centres undefined)	?	?	?	-5%	6%	.
COc1ccccc1CN1CCN(C(=O)COc2cccc(C)c2)CC1	-6	-2%	0%	21µM*!	?	-1%
SMILES	IL-1B inflam inh	HT1080 IDH1KD tx	HT1080-NT tox	DT40 TDP1 no CPT	DT40 TDP1 CPT	ELG1 repair inh
NCC(CS(=O)(=O)O)c1ccc(Cl)cc1 (centres undefined)	.	.	.	-21%	3%	.
Nc1ncc([N+](=O)[O-])s1	13	3%	2%	-10%	-23%	14%
NCCNc1ccc([N+](=O)[O-])c2cccnc12	-28	-25%	-28%	21µM*	?	24%
COC(=O)c1ccc(N2C(=O)CC(N3CCC(n4c(=O)[nH]c5ccccc54)CC3)C2=O)cc1 (centres undefined)	-2	-1%	-2%	-25%	?	-13%
CCCCCn1c(=O)c(C(=O)NCc2ccccc2Cl)c(O)c2ccccc21	-2	10%	16%	?	?	-1%
COC(=O)C1=C(C(=O)OC)C2OC1c1cc3ccccc3cc12	0	3.3µM*	?	0.73µM*	0.46µM*	.
COc1cccc(C(=O)CCN[C@@H](C)[C@H](O)c2ccccc2)c1	.	.	.	24µM*	13µM*	.
C[C@]12CCC3C(CC[C@H]4C[C@H](OC(=O)c5cccnc5)CC[C@]34C)C1CCC2=O (some centres undefined)	21	-12%	-6%	23µM*	?	?
N=C1c2ccccc2CN1c1ccc(F)c([N+](=O)[O-])c1	-99*	-4%	-15%	?	?	-11%
CCOc1ccc(NC(=O)c2ccc(NC(=O)COC(=O)Cc3ccccc3)cc2)cc1	-12	-2%	0%	-2%	-6%	?
O=C1NC(=O)C2=Cc3ccc(O)cc3OC2(O)N1 (centres undefined)	.	.	.	.	.	0%
CN(c1ccccc1)S(=O)(=O)c1cccc(C(=O)N2CCN(c3ccccn3)CC2)c1	-12	0%	-6%	16µM*	18µM*	?
ClC1=C(Cl)C(Cl)=C(Cl)C1=C/C=C/c1ccccc1	13	-16%	-9%	3.3µM*	5.2µM*	?
CS(=O)(=O)N(CC(=O)N1CCN(Cc2ccc3c(c2)OCO3)CC1)Cc1ccc(Cl)cc1	-14	?	-9%	?	11µM*	12µM*
O=c1ccc2cc3ccoc3c(O)c2o1	0	0%	3%	7%	1%	15%
